Data on 40 compounds can be found in PubChem BioAssay (Tox21).

Each structure is given as a SMILES string. Records with an inconclusive call do not appear. A call without a number means that no potency is given here. Unmarked numbers belong to inactive results. The source made the active and inactive calls. The call rests on the fitted dose curve; in most records, active means well fitted activation curve with a large enough effect in the repeat runs; inconclusive means weak or mixed curves; inactive means flat fitted curve, though single readings scatter. Positions of bridges follow the written chain, without caps; N, C: chain ends. Non-standard residues stand in square brackets, D forms with d. Residues, ends and D or L forms follow the SMILES beside them. hArg = N=C(N)NCCCC[C@H](N)C(=O)O; Mpa = O=C(O)CCS
Potency means the concentration at half of the fitted maximal effect.

The assay in a line: A CellTox Green Cytotoxicity Assay to monitor cytotoxicity in HEK293 cells - 40 hour (AID 1224871). Further: nearly all actives have a fitted effect of over 45% in size. Conditions: CellTox Green fluorescence; series mostly up to 76.8 µM. The text has this:
National Center for Advancing Translational Sciences [NCATS]
NIH Chemical Genomics Center [NCGC]
U.S. Environmental Protection Agency [EPA]
National Institutes of Environmental Health Sciences [NIEHS]
National Toxicology Program [NTP]
Cell-based models are critical for drug discovery. Determining the natural cytotoxic effects resulting from test compounds is an essential research activity. A CellTox Green Cytotoxicity Assay to monitor cytotoxicity in real time of continues cell culture during 40 hours of the compound treatment was used to screen Tox21 10K library compounds in Hek293 cells. CellTox Green Cytotoxicity Assay is a nonlytic, homogeneous, biofluorescent method to measure cytotoxicity in cell culture after experimental manipulation. The assay system uses a proprietary asymmetric cyanine dye that is excluded from viable cells but preferentially stains the dead cell's DNA. […] Viable cells produce no appreciable increases in fluorescence. Therefore, the fluorescence signal produced by the binding interaction with dead cell DNA is proportional to cytotoxicity.
The mixture of Hek293 cell suspension and reagents were dispensed at 600cells/6 ul/well in 1536-well tissue culture treated black solid bottom plates using a Multidrop dispenser. After the assay plates were incubated at a 37 C/5% CO2 incubator for 5 hours, 23 nL of compounds dissolved in DMSO, positive and negative controls was transferred to the assay plate by a pintool work station. The plates were incubated at 37 C for 40 hours. The fluorescence intensity were measured at 0h, 8h, 16h, 24h, 32h and 40h time points using ViewLux plate reader during compound treatment.
Regarding `CCOCCOCC`, the Potency result was “inactive”.

As for `c1ccc(B(c2ccccc2)c2ccccc2)cc1`, the Potency result was “inactive”.

Take `Nc1nc(-c2ccccc2)c(Br)c(=O)[nH]1`: the Potency result is “inactive”.

As for `CCC/C=C(\C=O)CC`, the Potency entry was “inactive”.

For `CCCCCCCCCOC(=O)c1ccccc1C(=O)OCCCCCCCCC`, the Potency result is “inactive”.

Take `[O]=[Mo](=[O])=[O]`: the cytotoxicity increase is -43.2% [at 15.8 µM].

With `CC1c2ccccc2CN1NC(=O)c1ccc(Cl)c(S(N)(=O)=O)c1` (stereo not given), the Potency result is “inactive”.

Consider `CC(C)Nc1ccccc1`, for which the Potency entry was “inactive”.

As for `CCCCCCCCCCCCCCC(=O)NC(CO)CCCCCCCCCCCCCC` (stereo not given), the Potency entry was “inactive”.

Turning to `N#Cc1cscn1`, the Potency entry was “inactive”.

For the compound `O=C(O)c1cc2ccccc2nc1C(=O)O`, the Potency entry is “inactive”.

In the case of `CC(C)OC(=O)CCC(=O)OC(C)C`, the Potency result was “inactive”.

Consider `COC(=O)/C=C\C(=O)O`, for which the Potency entry is “inactive”.

For `NC(=O)[C@@H]1CSSCCC(=O)N[C@@H](CCCCN=C(N)N)C(=O)NCC(=O)N[C@@H](CC(=O)O)C(=O)N[C@@H](Cc2c[nH]c3ccccc23)C(=O)N2CCC[C@H]2C(=O)N1` ([Mpa][hArg]GDWPC-NH2; disulfide 1-7), the Potency entry is “inactive”.

For `C=Cc1ccc(C(C)(C)C)cc1`, the Potency result was “inactive”.

As for `c1ccc2c(CC3=NCCN3)cccc2c1`, the Potency entry is “inactive”.

Consider `NCCOCCN`, for which the Potency result was “inactive”.

Regarding `CN(C)CCN(C)CCO`, the Potency entry is “inactive”.

Consider `CCO`, for which the Potency entry was “inactive”.

As for `O=NN(CCCl)C(=O)NC1CCCCC1`, the Potency result was “inactive”.

For `COc1c2occc2c(OC)c2c(=O)cc(C)oc12`, the Potency result is “inactive”.

For `O=C1c2ccccc2C(=O)c2cc(Cl)ccc21`, the cytotoxicity increase is -5.31% [at 6.97 µM].

Take `CC1(C)[C@H]2CC[C@](C)(C2)[C@H]1O`: the Potency entry is “inactive”.

Turning to `CC1(C)Oc2ccc(C#N)cc2[C@@H](N2CCCC2=O)[C@@H]1O`, the Potency result was “inactive”.

Consider `OCC1CCC(CO)CC1` (stereo not given), for which the Potency result was “inactive”.

Consider `CO[C@@]1(NC(=O)Cc2cccs2)C(=O)N2C(C(=O)O)=C(COC(N)=O)CS[C@@H]21`, for which the Potency entry was “inactive”.

For `CC(C)NCC(O)c1ccc2ccccc2c1` (stereo not given), the Potency result is “inactive”.

For the compound `COC(=O)c1cccc(Cl)c1`, the Potency result is “inactive”.

Regarding `CCCC(=O)OC/C=C(\C)CCC=C(C)C`, the Potency was 49 µM (active).

Turning to `CCCCCCC1(C)CCC(=O)O1` (stereo not given), the Potency entry is “inactive”.

With `O=C(CCCl)NCCc1ccccc1`, the Potency entry was “inactive”.

Regarding `O=C=NCC1CCCC(CN=C=O)C1` (stereo not given), the Potency entry was “inactive”.

In the case of `CC1=C(C(=O)O)N2C(=O)[C@@H](NC(=O)[C@H](N)c3ccccc3)[C@H]2SC1`, the Potency result is “inactive”.

For the compound `CCCCCCCCCCCCCBr`, the Potency result was “inactive”.

Take `Cc1ccc(C(C)NC(=O)[C@@H](NC(=O)OC(C)C)C(C)C)cc1` (stereo not given in full): the Potency entry is “inactive”.

In the case of `CC(N)CCCC(C)(C)O` (stereo not given), the Potency entry was “inactive”.

As for `O=Cc1cc2ccccc2o1`, the Potency entry is “inactive”.

`Cc1c(NC(=O)c2cccnc2)c(=O)n(-c2ccccc2)n1C`: the Potency result is “inactive”.

Consider `O=C1OCCO1`, for which the Potency was 0.291 µM (active).

Turning to `COc1cc2c(cc1OC)CN(C(=O)[C@H](C)N[C@@H](CCc1ccccc1)C(=O)O)[C@H](C(=O)O)C2`, the Potency result is “inactive”.
